Bioassay records as filed in PubChem BioAssay.
FLuc inh = Photinus pyralis luciferase inhibition. P08659. purified P. pyralis luciferase, luminescence, biochemical. Potency, µM (series often up to 115 µM), most hits filed as inhibitors. actives 2.5% (n = 76,000); also: nearly all actives have a fitted effect of over 65% in size
Target sequence (P08659 whole entry, looked up): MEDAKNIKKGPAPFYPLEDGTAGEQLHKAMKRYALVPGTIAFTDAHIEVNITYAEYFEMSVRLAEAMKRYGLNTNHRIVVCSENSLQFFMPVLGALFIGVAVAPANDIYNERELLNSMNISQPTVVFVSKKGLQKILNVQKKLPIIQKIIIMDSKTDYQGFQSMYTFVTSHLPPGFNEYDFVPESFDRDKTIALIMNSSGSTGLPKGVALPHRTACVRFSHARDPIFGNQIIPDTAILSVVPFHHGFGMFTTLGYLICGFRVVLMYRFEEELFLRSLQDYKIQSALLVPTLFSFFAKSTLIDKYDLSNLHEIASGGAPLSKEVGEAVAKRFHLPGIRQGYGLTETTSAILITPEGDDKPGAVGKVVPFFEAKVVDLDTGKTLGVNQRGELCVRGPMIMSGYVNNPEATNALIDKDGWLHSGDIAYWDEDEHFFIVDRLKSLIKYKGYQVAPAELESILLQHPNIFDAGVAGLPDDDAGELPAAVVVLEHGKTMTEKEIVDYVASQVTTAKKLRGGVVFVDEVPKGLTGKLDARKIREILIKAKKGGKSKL
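Luminescence read by CCD imager after adding enzyme (10nM final) to wells holding compound, titrated in qHTS. Substrates 10uM each D-luciferin and ATP; buffer 50mM Tris acetate pH 7.5, 10mM Mg acetate, Tween-20, BSA.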
HEK cytotox = cytotoxic compounds in HEK 293 cells. HEK 293 viability, ATP luminescence (CellTiter-Glo), 48-72 h. Potency, µM (top dose mostly 115 µM), for inactives: top-dose activity change, negative = cytotoxicity, most hits filed as inhibitors. actives 6.6% (n = 94,000). AID 1345083; also: nearly all actives have a fitted effect of over 60% in size
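Pintool-delivered compounds were incubated with HEK 293 cells (250 cells/well) at 37 degree Celsius for 48 or 72 hr. ATP-dependent luminescence (CellTiter-Glo) then reported remaining viable cells.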
3T3 cytotox = NIH 3T3 cell cytotoxicity; actives 4.3% (n = 94,000); AID 1345082; NIH 3T3 viability, CellTiter-Glo ATP luminescence, 48-72 h; Potency, µM (top dose mostly 96.7 µM), for the others: at the highest dose activity change, negative = cytotoxicity, hits mostly inhibitors; also: nearly all actives have a fitted effect of over 55% in size
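Mouse fibroblast NIH 3T3 cells, 400 per well, received compound via pintool and were incubated for 48 or 72 hr prior to CellTiter-Glo ATP luminescence measurement.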
GPT2 inh = blocks human glutamate pyruvate transaminase 2; Recombinant GPT2, coupled pyruvate oxidase/HRP Amplex Red fluorescence; Q8TD30; Potency, µM (top dose mostly 57.7 µM), without a hit: top-dose activity change, negative = inhibition, hits mostly inhibitors; AID 1671188; actives 0.25% (n = 100,000); also: nearly all actives have a fitted effect of over 60% in size
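Recombinant GPT2 (10ng/uL) with 250uM a-KG and 2mM L-alanine, 30 min at room temperature, in HEPES pH 7.5 buffer. Pyruvate detected by pyruvate oxidase/HRP/Amplex Red fluorescence after 30 min in the dark; AOA (50uM) as positive control.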
hNpr1 antagonist = blocks ANP-stimulated signaling of human Npr1 receptor | Potency, µM (titrated, usually from 46.3 µM), without a hit: at the top dose activity change, negative = inhibition, most hits filed as inhibitors | HEK293 hNpr1 GloSensor cGMP, ANP-stimulated luminescence | actives 1.6% (n = 76,000); calls by dose curve; also: nearly all actives have a fitted effect of over 60% in size
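HEK293 cells stably expressing human Npr1 and cGMP GloSensor pGS-40F, loaded 2 h with 2% GloSensor reagent, given compound 30 min at room temperature. Luminescence read before and 20 min after 0.1 nM hNppA.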
Starred values were filed as active, the others as inactive; i = inactive; ? = inconclusive; · = no result given; [ ] = dose if it differs, or a comment. Hits are enriched below; roughly 10% of the tested compounds scored in any of these assays. Unless noted, calls follow the shape of the dose curve; as a rule, active = well fitted curve in the direction sought with a large enough effect; inconclusive = small, poorly fitted or top-dose-only effect, or another doubt; inactive = no such curve, though single readings can be large; an effect the other way counts as inactive or inconclusive. % is scaled to controls: 0 for no effect and ±100 for the full control effect; potency is read from the fitted curve at half-maximal effect.

SMILES	FLuc inh	HEK cytotox	3T3 cytotox	GPT2 inh	hNpr1 antagonist
Cn1ccc2c(C(=O)NCc3cnccn3)nc(-c3cccc(N4CCOCC4)c3)cc21	i	-20.9%[172 µM]	?	1.8%[88.5 µM]	4.6%[70.6 µM]
O=C(Nc1cccnc1)c1nc2c(o1)CCN(Cc1ccc(F)c(F)c1)CC2	70.8µM*	?	?	0.7%[88.5 µM]	28.2µM*
CNC(=O)N1CCC(C2CCN(C(=O)CCCc3ccccc3)C2)CC1 (stereo unspecified)	25.1µM*	-0.3%	-9.0%	-18.0%	-20.8%
CC(C)(C)C1CCC2(CC1)NC(=O)N(CC(=O)Nc1ccc3c(c1)OCCO3)C2=O (stereo unspecified)	?	?	28.2µM*	-2.8%	0.0%
Fc1ccccc1-c1noc(NCc2ccccc2)n1	28.2µM*	?	?	i	-7.9%
COc1ccc(C(=O)N2CC(Oc3ccc(F)c(F)c3)C2)cc1	·	?	?	i	·
COc1ccc(-c2ccc3ncn(C)c(=O)c3n2)cc1OC	i	?	35.5µM*	-5.0%[88.5 µM]	-0.4%[70.6 µM]
CN1C(=O)C2(CCN(Cc3ccccc3)C2)c2ccccc21 (stereo unspecified)	i	100µM*	?	-2.2%[88.5 µM]	0.0%[70.6 µM]
CCc1cc(=O)n(CC(=O)Nc2cccc(C#N)c2)c(-c2ccccc2)n1	i	-9.1%	-0.1%	i	-28.2%
CN(C)c1cccc(C(=O)N2CCC(n3cc(-c4nc(-c5ccccc5)no4)nn3)C2)c1 (stereo unspecified)	31.6µM*	28.2µM*	?	i	?
COC[C@@H]1CCCN1c1ncnc2c1CN(C1CCNC1)C(=O)CN2C (stereo partly specified)	·	0.7%	i	-7.2%	·
Clc1cccc(-c2noc(-c3nc(-c4ccncc4)no3)n2)c1	i	8.4%	i	-4.5%	6.1%
COc1ccccc1-c1ccc(CN2CCCCC2C(=O)N2CCN(Cc3ccccc3)CC2)cc1 (stereo unspecified)	·	31.6µM*	?	i	·
Cc1noc([C@@H]2CN(Cc3ccncc3F)C[C@H]2C(N)=O)n1	i	2.9%	i	i	-2.0%
CN1CC(=O)N(CC(=O)N2CCC3(CCCN(C)C3=O)C2)C1=O (stereo unspecified)	i	i	i	i	-0.6%
CCc1ccc(C2CC(C(=O)NC(C)c3ccccc3)CN(C(=O)c3ccoc3)C2)cc1 (stereo unspecified)	i	?	31.6µM*	-4.4%	-16.2%
Cc1cc(C(=O)N2CCC(c3noc(-c4cnccn4)n3)C2)nn1C (stereo unspecified)	i	15.3%	i	0.8%	4.0%
CC(=O)N[C@H]1CO[C@H]2[C@@H]1OC[C@@H]2Nc1nccc(-c2cccc(F)c2)n1	i	?	-27.8%[174 µM]	3.5%[88.5 µM]	?
Cc1cc2cc(-c3c(C)noc3C)nc(NCC3CC3)c2o1	i	?	?	i	-3.8%[70.6 µM]
C[S+](=O)([O-])N1CCCC2(Cc3ccccc3CN2C(=O)c2ccc(Cl)cc2)C1 (stereo unspecified)	·	?	-27.5%	i	·
CNC(=O)CCn1ncc2cc(OC3CCc4cccc(-c5cccc(F)c5)c43)ccc21 (stereo unspecified)	i	?	?	-27.5%[88.5 µM]	-25.4%[70.6 µM]
COc1ccccc1NC(=O)CC1CCCN(c2cnn(CC3CC3)c(=O)c2)C1 (stereo unspecified)	i	1.3%	35.5µM*	-6.1%	-20.4%
COc1ccc(-c2nnc(C[C@@H]3C[C@@H](C(C)C)[C@H](CN(C)CCC#N)C=C3C)o2)cc1	i	63.1µM*	89.1µM*	?	?
CC1(C)[C@H]2CC[C@@H](CNC(=O)c3ccc(F)cc3)[C@@H]1C2	i	?	?	i	3.9%[70.6 µM]
O=C(NCC1CC1)c1ccc2c(c1)C1(CCN(CC3CC3)C1)CN2Cc1ccccc1 (stereo unspecified)	i	?	79.4µM*	-11.7%[88.5 µM]	-9.1%[70.6 µM]
SMILES	FLuc inh	HEK cytotox	3T3 cytotox	GPT2 inh	hNpr1 antagonist
COc1ccc2nc(C[C@@H]3C[C@@H](C(C)C)[C@H](CNC(=O)CCCC(=O)O)C=C3C)[nH]c2c1	i	0.0%	2.8%	-12.4%	-2.0%
CC(C)c1nc2c(c(-c3ccc(O)cc3)n1)CN([S+](=O)([O-])c1cccc(C(F)(F)F)c1)CC2	i	?	17.8µM*	i	14.0%
CN(C)CCNC(=O)c1nc2nc(-c3ccccc3)c(-c3cccc(Cl)c3)cc2n1C	i	28.2µM*	10µM*	-8.9%[88.5 µM]	-20.5%[70.6 µM]
COc1ccc(NC(=O)Cc2c[nH]c3ncc(-c4ccccc4)cc23)cc1	i	-16.4%[172 µM]	?	4.1%[88.5 µM]	-25.7%[70.6 µM]
Cc1nn(-c2ccccc2)c2c1C(C1CC1)N(CC1CN(C(=O)C3CCCC3)C1)C2=O (stereo unspecified)	·	?	44.7µM*	·	·
COc1cncc(-c2nc(-c3c(C)noc3C)cc3c2cc(C)n3CCN(C)C)c1	i	89.1µM*	22.4µM*	i	-5.7%[70.6 µM]
O=C(C1CCCCC1)N1CCC(c2noc(CO)n2)C1 (stereo unspecified)	i	-17.5%	-11.0%	i	4.4%
Cc1cc(Cn2cc3c4c(cccc42)[C@H](CC(C)C)N[C@H](C(=O)NCCN2CCCC2)C3)no1	i	28.2µM*	22.4µM*	0.5%	-7.0%
CC(=O)Nc1cccc(-c2cc(C(=O)NCc3c(C)cc(C)[nH]c3=O)c3c(c2)N(C(C)C)CCO3)c1	i	?	44.7µM*	2.6%	1.0%
COc1ccc(-c2ccc3c(c2)C(=O)N2CCN(C(=O)c4cccc(F)c4)C[C@@H]2C(=O)N3)cc1	?	?	-30.6%	-26.6%	-6.5%
COc1ccc(CN2CC3(COCC2=O)CN(c2ccc(C(F)(F)F)cn2)C3)cc1F	i	?	?	-8.9%[88.5 µM]	-4.0%[70.6 µM]
CC(=O)Oc1c(-c2ccc(NC(=O)c3ccco3)cc2)c(-c2cccc(F)c2)nn1-c1ccc(C)cc1	i	?	?	28.2µM*	-15.2%
COc1ccc2nc([C@H]3CCN(C(C)C)C3)[nH]c2c1	22.4µM*	-26.5%[230 µM]	-26.1%[174 µM]	i	?
CC1CCC2(CC1)OCC(C(=O)NC(C)(C)C)N2C(=O)c1ccc(F)cc1 (stereo unspecified)	i	?	?	-7.4%	6.4%
COc1ccc(C(=O)NC2CCN(c3cc(-c4cccs4)[nH]n3)C2)c(OC)c1 (stereo unspecified)	i	?	?	?	-19.0%
c1ccc(C(CN2CCCC(N3CCN(c4ccccc4)CC3)C2)c2ccccc2)cc1 (stereo unspecified)	i	?	?	-10.1%	1.1%
CC(=O)N1c2ccc(-c3ccc(C(=O)O)cc3)cc2C(Nc2ccc(Cl)cc2)CC1C (stereo unspecified)	·	·	·	-3.0%	·
CN(C)c1cc(=O)c2ccnc(-c3cccc(CO)c3)c2o1	i	i	?	i	-2.8%[70.6 µM]
CC1=C[C@@H](CNS(=O)(=O)c2cccs2)[C@H](C(C)C)C[C@H]1CC(=O)NCCN1CCOCC1	i	-22.1%	25.1µM*	-2.6%	2.4%
c1ccc(-c2cc(CC3(NCc4cnc5ccccc5c4)COC3)no2)nc1	i	-10.8%[172 µM]	-4.9%[138 µM]	4.0%[88.5 µM]	-19.8%[70.6 µM]
O=C(COc1ccccc1)N1CCOc2ccc(CN3CCc4ccccc4C3)cc2C1	i	31.6µM*	?	i	?
